PubChem BioAssay (NCATS)
Records with an inconclusive call do not appear. Where a call stands in place of a potency, no number is given. Activity calls are given as the source filed them. Calls follow the shape of the dose curve; as a rule, active = well fitted inhibition curve with a large enough effect; inconclusive = small, poorly fitted or top-dose-only effect; inactive = flat fitted curve, though single readings scatter.

biological target: Luciferin 4-monooxygenase (Photinus pyralis) (UniProt P08659); assay: Biochemical firefly luciferase enzyme assay for NPC (AID 624030);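 also: purified P. pyralis luciferase at 10 nM with luciferin and ATP substrate; nearly all actives have a fitted effect of over 70% in size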; conditions: purified P. pyralis luciferase, luminescence, 5 min; series mostly up to 58.6 µM
In short: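 Purified P. pyralis luciferase at 10 nM in 50 mM Tris Acetate (final), luminescence read within 5 minutes of enzyme addition to compounds. Activity normalised to PTC124 versus DMSO; concentration-response curves classed by r2, magnitude and activity.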

Luciferin 4-monooxygenase (Photinus pyralis), sequence (P08659 whole entry, looked up): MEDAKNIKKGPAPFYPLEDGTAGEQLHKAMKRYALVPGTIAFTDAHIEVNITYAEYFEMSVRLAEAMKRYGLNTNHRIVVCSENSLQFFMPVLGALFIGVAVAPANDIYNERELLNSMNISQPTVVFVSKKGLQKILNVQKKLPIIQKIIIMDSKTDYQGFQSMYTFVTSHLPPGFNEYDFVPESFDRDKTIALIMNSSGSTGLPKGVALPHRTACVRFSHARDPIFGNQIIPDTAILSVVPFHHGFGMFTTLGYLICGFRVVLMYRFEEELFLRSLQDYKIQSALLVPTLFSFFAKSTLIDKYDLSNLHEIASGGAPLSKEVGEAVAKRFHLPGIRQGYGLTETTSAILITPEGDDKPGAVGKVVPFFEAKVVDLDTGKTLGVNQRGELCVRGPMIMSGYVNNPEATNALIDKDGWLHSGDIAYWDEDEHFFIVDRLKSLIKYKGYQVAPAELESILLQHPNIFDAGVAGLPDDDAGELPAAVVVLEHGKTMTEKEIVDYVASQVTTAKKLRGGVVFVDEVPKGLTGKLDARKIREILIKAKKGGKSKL

Compound | Potency
O=C(CCCCCCCCCCCCC1CCCC1)Nc1ccc(S(=O)(=O)c2ccc(NC(=O)CCCCCCCCCCCCC3CCCC3)cc2)cc1 | inactive
Oc1cc(O)cc(O)c1 | inactive
NCC(O)CC(=O)O (stereo not given) | inactive
CN[C@@H]1[C@H](O[C@H]2[C@H](O[C@H]3[C@H](O)[C@@H](O)[C@H](N=C(N)N)[C@@H](O)[C@@H]3N=C(N)N)O[C@@H](C)[C@]2(O)C=O)O[C@@H](CO)[C@H](O)[C@H]1O | inactive
NC(=O)C1c2ccccc2CCc2ccccc21 | inactive
CCOC(=O)[C@@H](N)CS | inactive
COC1=C(OC)C(=O)C(C/C=C(\C)CC/C=C(\C)CC/C=C(\C)CC/C=C(\C)CC/C=C(\C)CC/C=C(\C)CC/C=C(\C)CC/C=C(\C)CC/C=C(\C)CCC=C(C)C)=C(C)C1=O | inactive
CCCCCCCCCCCCCCCCOCCOCCOCCOCCOCCOCCOCCOCCOCCOCCOCCOCCOCCOCCOCCOCCOCCOCCOCCOCCO | inactive
CS(=O)(=O)c1ccc([C@@H](O)[C@@H](COC(=O)CN)NC(=O)C(Cl)Cl)cc1 | inactive
CC(=O)Nc1ccc(OC(C)=O)cc1 | inactive
NC(=S)NS(=O)(=O)c1ccc(N)cc1 | inactive
COc1cc(S(C)=O)ccc1-c1nc2ncccc2[nH]1 (stereo not given) | inactive
Cc1nc(NS(=O)(=O)c2ccc(N)cc2)nc(C)c1Br | inactive
O=C(CCCN1CCN2CCCC2C1)c1ccc(F)cc1 (stereo not given) | inactive
O=C(O)COc1ccc(CCNS(=O)(=O)c2ccccc2)s1 | inactive
[O]=[Bi][O]C(=O)[O][Bi]=[O] | inactive
C=Cc1ccc(S(=O)(=O)O)cc1 | inactive
Cc1ccccn1 | inactive
Cc1ncc(C[n+]2csc(CCOP(=O)(O)OP(=O)(O)O)c2C)c(N)n1 | inactive
CC(=O)Nc1c(I)c(C(=O)O)c(I)c(N(C)C(C)=O)c1I | inactive

Compound | Potency
O=C(NNCNNC(=O)c1ccncc1)c1ccncc1 | inactive
CCCCCCCCCCCCOCCCN | inactive
O=C1[O][Bi][O]c2ccccc21 | inactive
CC(C)C1=CC2=CC[C@@H]3[C@](C)(CCC[C@@]3(C)C(=O)O)[C@H]2CC1 | inactive
CC(C)(CO)[C@@H](O)C(=O)NCCC(=O)NCCSSCCNC(=O)CCNC(=O)[C@H](O)C(C)(C)CO | inactive
O=P(O)(O)OC[C@H](O)CO | inactive
CC12CCC(C1)C(C)(C)C2=O (stereo not given) | inactive
CC(C)CCCC(C)NC(C)C (stereo not given) | inactive
CCCCC(CC)CCC(CC(C)C)OS(=O)(=O)O (stereo not given) | inactive
O=C(O)CCCC/C=C(\c1ccccc1)c1cccnc1 | inactive
CC(C)[C@H](N)C(=O)OCC(CO)OCn1cnc2c(=O)[nH]c(N)nc21 (stereo not given in full) | inactive
CNC(=O)C[C@@H](N)C(=O)N[C@@H](C(=O)N[C@@H]1C(=O)N2[C@@H]1SC(C)(C)[C@@H]2C(=O)O)c1ccc(O)cc1 | inactive
CC(=O)c1ccc2c(c1)N(CCCN1CCN(CCO)CC1)c1ccccc1S2 | inactive
CNC(=O)c1c(I)c(C(=O)NCC(=O)Nc2c(I)c(C(=O)O)c(I)c(C(=O)NCCO)c2I)c(I)c(N(C)C(C)=O)c1I | inactive
CCCc1nc(C(C)(C)O)c(C(=O)OCc2oc(=O)oc2C)n1Cc1ccc(-c2ccccc2-c2nn[nH]n2)cc1 | inactive
O=C(O)c1ccc(NC(=O)[C@H](Cc2ccc(O)cc2)NC(=O)c2ccccc2)cc1 | inactive
CCCC(CCC)C(=O)OC1C[C@H]2CC[C@@H](C1)[N+]2(C)C (stereo not given in full) | inactive
CCN(CC)CCOc1ccccc1OC | inactive
FC(F)(F)C(F)(F)C(F)(F)C(F)(F)C(F)(F)F | inactive
C[C@]12CCC(=O)C[C@@H]1CC[C@@H]1[C@@H]2CC[C@]2(C)C=CC[C@@H]12 | inactive
